This is a sample that favours compounds with a hit; in the whole collection about 11% have one here.
USP28 inh = inhibitors of human USP28 deubiquitinase; AID 1645857; inhibition, % at 25 µM; actives 3% (n = 47,000); purified USP28, Ub-rhodamine cleavage fluorescence, 30 min
USP17 block = inhibitors of human USP17 deubiquitinase | actives 6.5% (n = 47,000) | A8MUK1 | purified USP17, Ub-rhodamine cleavage fluorescence, 3 h | inhibition, % at 50 µM | AID 1645855
USP30 inh = inhibitors of human USP30 deubiquitinase; Q70CQ3; purified USP30, Ub-rhodamine cleavage fluorescence; inhibition, % at 25 µM; actives 5.3% (n = 47,000); AID 1645860
An asterisk follows results filed as active; i = inactive; x = no result given. No stated cut-off is given here; in the data, active means inhibition above about 30%; inactive means the rest.

SMILES	USP28 inh	USP17 block	USP30 inh
COC(=O)C(C)Sc1ncnc2c1nnn2-c1ccc(OC)cc1 (configuration not stated)	x	37*	x
O=C(N[C@@H]1C[C@@H](Oc2ccccc2)[C@H](O)[C@H]1N1CCCCC1)C1CCOCC1	4	1	3
NS(=O)(=O)c1ccc(CCNC(=O)CSc2ccc3c(c2)CCC3)cc1	4	0	0
Cc1c(C)n(-c2ccccc2)c2ncn(CC(=O)NC(C)c3ccccc3)c(=O)c12 (configuration not stated)	15	x	75*
COc1cccc(C2N3CC4(C)CN2CC(C)(C3)C4O)c1O (configuration not stated)	-12	-1	-3
Cc1cc2cccc(C)c2nc1SCC(=O)NCc1ccccc1	20	29	47*
O=C(NCc1ccc(F)cc1)C1CCCN(C(=O)c2cc(-c3ccccn3)n[nH]2)C1 (configuration not stated)	-2	-21	0
O=C(c1cccc(Cl)c1)N(Cc1ccccn1)c1nc2ccc(F)cc2s1	7	12	19
COc1ccc(-c2nc(CNC(=O)Cc3ccc(Cl)cc3)cs2)cc1	19	36*	8
O=c1[nH]c2c(cc1CNCc1cccnc1)c(-c1cccc(F)c1)nn2-c1ccccc1	-50	-43	-127
O=C(NCCSc1ccc(Cl)cc1)c1cccc(F)c1	28	22	18
COc1ccc(Cl)cc1-n1nnc(C(=O)N2CCc3ccccc3C2)c1C	33*	x	83*
COc1cc(OC)c(S(=O)(=O)NC2CCCc3ccccc32)cc1NC(C)=O (configuration not stated)	-10	22	-3
COC(=O)c1ccc(Cn2cnc3ccc(F)cc3c2=O)o1	87*	11	28
Nc1c(C(=O)NCc2ccc3c(c2)OCO3)nnn1Cc1ccc(Br)cc1F	40*	x	75*
Cc1ccc(O)c(C2NC(=O)c3c(sc4c3CCN(C)C4)N2)c1 (configuration not stated)	-29	-22	-111
Cc1ccc(CNC(=O)c2ccc3c(=O)nc4c(-c5ccccc5F)n[nH]n4c3c2)cc1	0	35*	6
COc1nccnc1NC1CCN(C(=O)NCC2CCCO2)CC1 (configuration not stated)	4	8	18
CCCN1Cc2cccc(C(=O)NCc3ccc(OC)cc3)c2C1=O	11	-21	1
O=C(COC(=O)c1ccc(NS(=O)(=O)c2ccc(F)c(F)c2)cc1)Nc1ccc(OCc2ccccc2)cc1	-5	7	1
Cc1ccccc1NC(=O)CCc1c(C)nn2cnnc2c1C	-5	-5	1
O=C(O)CCC(=O)N1c2ccccc2CC1c1ccc(Cl)cc1 (configuration not stated)	2	14	-2
Cc1cccc(NC(=O)Cn2c(N3CCOCC3)nc3cc(C)n(C)c3c2=O)c1	12	47*	61*
COc1cccc(-n2cnc3cc(C(=O)NCc4ccncc4)ccc3c2=O)c1	8	25	31*
Cc1cc(=O)oc2cc(NC(=O)c3cc4c(s3)-c3ccccc3S(=O)(=O)C4)ccc12	-168	-60	-226
SMILES	USP28 inh	USP17 block	USP30 inh
O=S(=O)(c1cccnc1)N1C[C@H]2CC[C@H](Oc3cccnc3)[C@H]2C1	7	x	18
O=C(c1c(F)cccc1F)N1CCCC(c2[nH]nc3nccnc23)C1 (configuration not stated)	0	6	-2
CC(C)c1ccc(CNC(=O)c2nc3ccccc3[nH]2)cc1	7	50*	3
Cc1nc(SC(C)C(=O)Nc2ccccc2)c2sc3nc4c(cc3c2n1)COC(C)(C)C4 (configuration not stated)	0	11	18
CC(OC(=O)c1ccc(N2CCCC2=O)cc1)C(=O)Nc1ccc2c(c1)OCCO2 (configuration not stated)	6	43*	20
CCn1ncc(C)c1C(=O)N1CCC(c2nc(NC3CC3)ncc2-c2cc(C)no2)CC1	-1	7	1
Cc1ccc(NC(=O)c2cnc(N3CCOCC3)nc2)cc1C	22	2	-7
Cc1ccccc1NC(=O)C(C)Sc1nc2ccccc2c(=O)n1CC1CCCO1 (configuration not stated)	-6	-6	-1
CC1(c2nnc(-c3ccc4ccccc4n3)o2)CCOCC1	x	-2	x
O=C(CCCc1nnc2c(=O)n(-c3cccc(F)c3)ccn12)Nc1ccccc1	-25	38*	-64
O=C(Nc1nc2c(ccc3ccccc32)s1)C1CCCC1	29	14	34*
Cc1ccc(Cn2cc(S(=O)(=O)N3CCCCC3)ccc2=O)cc1	4	5	22
CO\C=C(C(=O)OC)/C(C)=C\C=C\c1ccc(OCC=C(C)C)c(O)c1	22	40*	27
CCN1C(=O)[C@]2(CC[C@@H]3CN(C(=O)Nc4ccccc4C)C[C@@H]32)N=C1C	3	-5	12
CC(C)c1cc(C(=O)N2CCC[C@]3(C)NC(=O)CCC[C@H]23)n[nH]1	8	3	16
Cc1cc(=O)sc2c1c(C)nn2-c1ccccc1	30*	31*	14
Cc1ccccc1-c1nnc(-c2ccc(C(=O)NCc3ccccc3F)cc2)o1	28	36*	66*
COc1ccc2c(c1)[nH]c1c(=O)n(Cc3cccnc3)cnc12	18	11	29
COc1ccc(C2=C(NCCc3ccc(S(N)(=O)=O)cc3)c3ccccc3C2=O)cc1	31*	12	49*
COc1ccccc1C(=O)N1CCC(c2nc3c(nnn3Cc3c(F)cccc3Cl)c(=O)[nH]2)CC1	-3	-6	3
O=C(Cc1cccnc1)N[C@@H]1CC[C@@H](Oc2ccccc2)[C@@H](O)[C@@H]1O	7	31*	18
COc1ccc(C2C(C(=O)Nc3ccccc3OC)=C(C)Nc3nnnn32)cc1Br (configuration not stated)	3	74*	13
COc1ccccc1-c1nnc(-c2cnc3onc(C4CC4)c3c2)o1	-34	-14	-74
CCCC1Cc2c(sc3nc(SCC)nc(N)c23)CO1 (configuration not stated)	-14	81*	0
COc1ccc(CNc2nc3c(c(=O)n2C)CCN(C(=O)Nc2ccccc2)C3)cc1	-5	-9	-18
SMILES	USP28 inh	USP17 block	USP30 inh
CN(Cc1ccco1)C(=O)CCc1c(-c2ccc(F)cc2)[nH]c2ccc(F)cc12	8	16	16
Cc1ccoc1C(=O)N1C[C@H](OCC2CC2)[C@H]2OCCC[C@H]21	-12	-14	-19
CCOc1ccc(NC(=O)COC(=O)C2(c3ccc(F)cc3)CCCC2)cc1	11	8	8
Cc1ccc(NC(=O)N2CCN(C3=CC4=NC(C)CN4C=N3)CC2)c(C)c1 (configuration not stated)	15	17	34*
COc1cccc(NC(=O)Cn2c(COc3ccccc3)nc3ccccc32)c1	2	63*	27
Cc1ccccc1Cn1c(CCNC(=O)c2ccco2)nc2ccccc21	-12	-16	-10
Cn1nc(C(=O)N2CCOCC2)c2c1CN(Cc1cccc(C#N)c1)C2	8	6	17
Cn1c(=O)[nH]c(=O)c2c1nc(N1CCN(c3ccccc3)CC1)n2CCSc1nnnn1-c1ccccc1	-7	-7	-4
CN1CCN(CCCN2C(=O)C3C(C(=O)Nc4ccc(Cl)c(Cl)c4)C4C=CC3(O4)C2C(=O)NC2CCCCC2)CC1 (configuration not stated)	-8	0	-14
CCC(C)(Nc1ccccc1)c1nnnn1-c1ccccc1 (configuration not stated)	20	10	18
